For some assays here: Entries with a potency or affinity are not part of this list.
Assays:
Design in all cases: scale not given: direction of the effect not stated beside the values
[1] = target: Protein translocase subunit SecA (Escherichia coli (strain K12)) (UniProt P10408); assay: Assay to Identify E. coli SecA ATPase Inhibitors; type: functional; settings: 30 µM
[2] = target: T1, Ubiquitin-activating enzyme e1, putative (Leishmania donovani (strain BPK282A1)) (UniProt E9BSI1); assay: Leishmania donovani Ubiquitin Activating Enzyme (LdE1); type: functional; settings: 30 µM
T1 sequence (whole entry): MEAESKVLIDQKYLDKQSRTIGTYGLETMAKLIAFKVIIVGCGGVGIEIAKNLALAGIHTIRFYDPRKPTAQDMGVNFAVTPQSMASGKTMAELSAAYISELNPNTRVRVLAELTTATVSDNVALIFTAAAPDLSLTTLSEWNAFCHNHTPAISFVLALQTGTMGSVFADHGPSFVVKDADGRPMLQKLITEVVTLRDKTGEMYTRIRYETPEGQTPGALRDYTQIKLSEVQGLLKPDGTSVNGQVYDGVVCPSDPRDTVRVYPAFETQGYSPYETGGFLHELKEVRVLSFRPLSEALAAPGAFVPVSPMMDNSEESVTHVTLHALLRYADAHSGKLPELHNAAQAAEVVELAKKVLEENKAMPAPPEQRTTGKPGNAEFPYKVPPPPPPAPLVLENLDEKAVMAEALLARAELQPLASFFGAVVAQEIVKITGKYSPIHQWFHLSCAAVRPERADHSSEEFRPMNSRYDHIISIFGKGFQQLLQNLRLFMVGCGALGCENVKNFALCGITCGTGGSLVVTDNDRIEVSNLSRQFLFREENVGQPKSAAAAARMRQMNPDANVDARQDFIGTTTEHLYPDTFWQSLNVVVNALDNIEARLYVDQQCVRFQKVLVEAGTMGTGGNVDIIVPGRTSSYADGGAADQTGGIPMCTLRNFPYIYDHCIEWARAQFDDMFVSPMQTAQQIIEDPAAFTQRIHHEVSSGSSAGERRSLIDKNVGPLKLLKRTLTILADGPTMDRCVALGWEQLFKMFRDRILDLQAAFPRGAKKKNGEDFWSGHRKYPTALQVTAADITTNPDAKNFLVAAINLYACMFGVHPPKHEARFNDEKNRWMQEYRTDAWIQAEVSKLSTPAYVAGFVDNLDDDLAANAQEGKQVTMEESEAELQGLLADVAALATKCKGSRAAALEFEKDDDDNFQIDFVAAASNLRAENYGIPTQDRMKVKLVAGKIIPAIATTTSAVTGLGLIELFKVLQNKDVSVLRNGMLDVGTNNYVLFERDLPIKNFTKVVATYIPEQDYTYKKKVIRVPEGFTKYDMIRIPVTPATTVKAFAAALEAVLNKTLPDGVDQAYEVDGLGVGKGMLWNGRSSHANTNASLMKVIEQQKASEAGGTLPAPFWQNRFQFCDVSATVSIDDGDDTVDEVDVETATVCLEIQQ

[3] = target: AMP-activated protein kinase, AMPK (Homo sapiens) (UniProt P54646+O43741+P54619+Q9UGJ0+Q9Y478+Q13131+Q9UGI9); assay: AMP-dependent Kinase enzyme assay. An in vitro enzyme assay that detects ADP turnover that is directly proportional to AMPK activity. This uses naive AMPK that is activated during the assay with MK-8722; type: functional; settings: 30 µM
[4] = target: Sialic acid-binding Ig-like lectin 9 (Homo sapiens) (UniProt Q9Y336); assay: Hs-Siglec9 ALPHAscreen SOP 20170721; settings: 10 µM
Trypanosoma cruzi = assay: Trypanosoma cruzi phosphomannomutase and mannose-1-phosphate guanylyltransferase assay; type: functional; settings: 10 µM
[5] = target: T2, Arginase-2, mitochondrial (Homo sapiens) (UniProt P78540); assay: in vitro enzyme assay to detect the production of urea directly proportional to the activity of Arginase II; type: functional; settings: 33.3 µM; further: in the data most compounds retested in dose-response had high values
T2 sequence (whole entry): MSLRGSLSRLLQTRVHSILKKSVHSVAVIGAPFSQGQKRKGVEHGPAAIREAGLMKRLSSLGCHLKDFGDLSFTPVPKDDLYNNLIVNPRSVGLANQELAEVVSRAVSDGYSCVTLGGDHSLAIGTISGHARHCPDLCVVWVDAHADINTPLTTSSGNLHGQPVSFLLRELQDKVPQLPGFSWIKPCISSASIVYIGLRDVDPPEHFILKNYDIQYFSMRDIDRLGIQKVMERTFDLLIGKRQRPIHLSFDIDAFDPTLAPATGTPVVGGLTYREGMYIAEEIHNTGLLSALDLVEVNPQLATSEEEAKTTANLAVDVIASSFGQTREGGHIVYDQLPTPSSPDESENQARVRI

[6] = target: T3, Proteasome subunit beta (Trypanosoma cruzi) (UniProt O96673); assay: Trypanosoma cruzi proteasome chymotrypsin-like activity (TcProtChymo) assay.; further: in the data most compounds retested in dose-response had high values; type: functional; settings: 9.37 µM
T3 sequence (whole entry): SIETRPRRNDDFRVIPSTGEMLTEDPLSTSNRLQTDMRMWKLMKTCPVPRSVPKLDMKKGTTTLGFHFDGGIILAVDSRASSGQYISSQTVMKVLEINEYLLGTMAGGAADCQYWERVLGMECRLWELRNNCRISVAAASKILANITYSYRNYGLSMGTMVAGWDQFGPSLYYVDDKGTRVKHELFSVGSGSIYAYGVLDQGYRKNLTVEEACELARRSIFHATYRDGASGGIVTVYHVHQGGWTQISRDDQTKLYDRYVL

Homo sapiens = organism: Homo sapiens; assay: To identify inhibition of the IFN signalling (Jak-Stat) pathway via expression of an eGFP reporter gene under the control of an IFN-stimulated response element (ISRE) containing MxA promoter.; type: functional; settings: 30 µM
[7] = target: T4, Tyrosyl-tRNA synthetase, putative (Trypanosoma cruzi (strain CL Brener)) (UniProt Q4DSP6); assay: Trypanosoma cruzi tyrosyl tRNA synthetase (TcYRS) _High Tyrosine SOP; type: functional; settings: 30 µM; further: in the data most compounds retested in dose-response had high values
T4 sequence (whole entry): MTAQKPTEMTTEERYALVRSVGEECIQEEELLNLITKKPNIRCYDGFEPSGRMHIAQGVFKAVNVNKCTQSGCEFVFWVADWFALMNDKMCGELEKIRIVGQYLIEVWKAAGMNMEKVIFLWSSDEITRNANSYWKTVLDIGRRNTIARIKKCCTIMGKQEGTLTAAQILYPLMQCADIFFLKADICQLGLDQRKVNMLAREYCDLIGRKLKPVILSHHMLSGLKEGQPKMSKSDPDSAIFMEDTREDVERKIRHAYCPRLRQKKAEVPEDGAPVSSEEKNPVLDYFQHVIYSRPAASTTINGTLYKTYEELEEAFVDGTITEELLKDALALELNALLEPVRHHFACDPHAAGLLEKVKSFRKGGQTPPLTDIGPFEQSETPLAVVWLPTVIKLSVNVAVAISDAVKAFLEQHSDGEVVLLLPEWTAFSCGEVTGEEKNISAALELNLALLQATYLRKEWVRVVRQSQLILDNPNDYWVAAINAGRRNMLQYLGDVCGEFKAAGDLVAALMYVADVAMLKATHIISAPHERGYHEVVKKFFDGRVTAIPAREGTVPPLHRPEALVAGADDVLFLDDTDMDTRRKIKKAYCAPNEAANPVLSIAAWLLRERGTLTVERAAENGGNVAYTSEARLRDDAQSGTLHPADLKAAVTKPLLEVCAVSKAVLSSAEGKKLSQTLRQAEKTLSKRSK

[8] = target: T4, Tyrosyl-tRNA synthetase, putative (Trypanosoma cruzi (strain CL Brener)); assay: Trypanosoma cruzi tyrosyl tRNA synthetase (TcYRS) SOP; type: functional; settings: 30 µM
[9] = target: Chromo domain-containing protein 1 (Saccharomyces cerevisiae (strain ATCC 204508 / S288c) (Baker's yeast)) (UniProt P32657); assay: ScCHD-1 Enzyme Inhibition Assay; type: functional; settings: 30 µM; further: in the data most compounds retested in dose-response had high values
Chain of Chromo domain-containing protein 1 (Saccharomyces cerevisiae (strain ATCC 204508 / S288c) (Baker's yeast)) (P32657 whole entry, the tested form may be a part): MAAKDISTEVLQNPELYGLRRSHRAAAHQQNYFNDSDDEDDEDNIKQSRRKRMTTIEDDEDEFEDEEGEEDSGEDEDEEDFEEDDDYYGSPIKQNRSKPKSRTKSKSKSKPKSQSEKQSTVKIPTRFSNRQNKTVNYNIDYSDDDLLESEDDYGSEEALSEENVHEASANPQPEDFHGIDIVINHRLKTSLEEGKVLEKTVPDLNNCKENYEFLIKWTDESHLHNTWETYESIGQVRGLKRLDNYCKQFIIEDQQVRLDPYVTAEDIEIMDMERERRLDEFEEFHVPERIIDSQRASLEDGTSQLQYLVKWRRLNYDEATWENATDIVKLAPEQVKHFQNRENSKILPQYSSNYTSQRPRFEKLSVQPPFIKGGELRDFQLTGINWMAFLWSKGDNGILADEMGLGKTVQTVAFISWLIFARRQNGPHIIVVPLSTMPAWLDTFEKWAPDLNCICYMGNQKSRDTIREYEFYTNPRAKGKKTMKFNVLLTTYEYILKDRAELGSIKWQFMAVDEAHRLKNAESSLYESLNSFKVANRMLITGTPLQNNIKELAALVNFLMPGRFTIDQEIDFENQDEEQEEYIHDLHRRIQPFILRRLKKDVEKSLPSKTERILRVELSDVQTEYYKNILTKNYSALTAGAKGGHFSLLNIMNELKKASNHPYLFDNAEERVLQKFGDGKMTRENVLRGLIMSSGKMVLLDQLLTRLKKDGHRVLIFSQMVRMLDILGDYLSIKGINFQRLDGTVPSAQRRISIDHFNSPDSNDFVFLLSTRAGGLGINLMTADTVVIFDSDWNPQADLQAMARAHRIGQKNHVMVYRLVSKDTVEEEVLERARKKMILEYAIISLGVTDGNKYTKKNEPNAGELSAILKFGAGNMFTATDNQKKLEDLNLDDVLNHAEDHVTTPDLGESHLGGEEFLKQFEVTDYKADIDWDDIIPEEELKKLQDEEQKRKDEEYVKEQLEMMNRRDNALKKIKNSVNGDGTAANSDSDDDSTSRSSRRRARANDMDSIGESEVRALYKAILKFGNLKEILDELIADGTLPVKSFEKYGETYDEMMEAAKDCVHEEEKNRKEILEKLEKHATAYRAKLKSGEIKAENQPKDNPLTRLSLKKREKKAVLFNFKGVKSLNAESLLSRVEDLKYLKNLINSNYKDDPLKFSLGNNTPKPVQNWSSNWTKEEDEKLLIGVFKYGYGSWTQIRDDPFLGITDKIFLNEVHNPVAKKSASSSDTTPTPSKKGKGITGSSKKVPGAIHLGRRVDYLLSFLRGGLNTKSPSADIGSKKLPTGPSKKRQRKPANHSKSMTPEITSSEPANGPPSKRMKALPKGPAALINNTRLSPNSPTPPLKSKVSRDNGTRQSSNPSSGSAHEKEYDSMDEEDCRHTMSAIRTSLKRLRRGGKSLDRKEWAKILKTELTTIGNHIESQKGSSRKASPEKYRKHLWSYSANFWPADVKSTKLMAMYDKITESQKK

Chain of Protein translocase subunit SecA (Escherichia coli (strain K12)) (P10408 whole entry): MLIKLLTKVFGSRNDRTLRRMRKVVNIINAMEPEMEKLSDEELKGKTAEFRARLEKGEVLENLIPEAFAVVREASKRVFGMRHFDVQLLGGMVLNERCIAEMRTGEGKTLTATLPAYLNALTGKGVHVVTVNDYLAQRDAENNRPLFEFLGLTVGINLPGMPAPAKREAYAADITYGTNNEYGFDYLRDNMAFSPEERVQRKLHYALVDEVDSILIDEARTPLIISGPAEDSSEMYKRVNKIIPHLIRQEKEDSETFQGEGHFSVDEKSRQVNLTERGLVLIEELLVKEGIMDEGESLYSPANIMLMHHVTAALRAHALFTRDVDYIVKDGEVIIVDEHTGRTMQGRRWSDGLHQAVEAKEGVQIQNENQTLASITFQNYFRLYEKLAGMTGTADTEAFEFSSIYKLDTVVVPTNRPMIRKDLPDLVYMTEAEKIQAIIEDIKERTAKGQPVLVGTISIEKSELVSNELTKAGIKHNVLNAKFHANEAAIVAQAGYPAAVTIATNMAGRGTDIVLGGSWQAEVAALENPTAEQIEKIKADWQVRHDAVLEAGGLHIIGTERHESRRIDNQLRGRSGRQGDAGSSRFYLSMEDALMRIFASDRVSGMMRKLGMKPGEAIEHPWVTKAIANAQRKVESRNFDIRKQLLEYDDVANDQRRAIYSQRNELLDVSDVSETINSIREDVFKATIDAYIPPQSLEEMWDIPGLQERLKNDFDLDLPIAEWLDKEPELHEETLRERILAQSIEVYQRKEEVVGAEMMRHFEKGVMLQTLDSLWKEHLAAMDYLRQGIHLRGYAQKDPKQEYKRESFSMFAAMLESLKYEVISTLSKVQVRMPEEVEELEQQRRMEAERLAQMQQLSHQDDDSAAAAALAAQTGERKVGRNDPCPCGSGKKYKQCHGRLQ
Chain of Sialic acid-binding Ig-like lectin 9 (Homo sapiens) (Q9Y336 whole entry): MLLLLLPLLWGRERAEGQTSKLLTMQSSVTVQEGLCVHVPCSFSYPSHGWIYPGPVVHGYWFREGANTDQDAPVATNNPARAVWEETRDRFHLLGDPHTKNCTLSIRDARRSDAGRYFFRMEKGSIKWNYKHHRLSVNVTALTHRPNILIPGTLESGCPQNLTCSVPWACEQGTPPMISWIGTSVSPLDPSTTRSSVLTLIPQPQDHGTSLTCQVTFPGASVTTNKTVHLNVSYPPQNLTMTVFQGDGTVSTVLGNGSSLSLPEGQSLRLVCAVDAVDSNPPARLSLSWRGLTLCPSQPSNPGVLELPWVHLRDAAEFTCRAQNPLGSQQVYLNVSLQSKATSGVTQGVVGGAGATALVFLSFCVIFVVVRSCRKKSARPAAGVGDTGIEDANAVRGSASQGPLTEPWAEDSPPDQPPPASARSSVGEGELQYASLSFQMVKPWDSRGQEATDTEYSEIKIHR

SMILES | Percent Effect [1] [%] | Percent Effect [2] [%] | Percent Effect [3] [%] | Percent Effect [4] [%] | Percent Effect (Trypanosoma cruzi) [%] | Percent Effect [5] [%] | Percent Effect [6] [%] | Percent Effect (Homo sapiens) [%] | Percent Effect [7] [%] | Percent Effect [8] [%] | Percent Effect [9] [%]
Cc1ccc(C)c(C(=O)CN2C(=O)c3ccccc3CS2(=O)=O)c1 | -0.543 | -2.7 | -3.5 | 9.17 | 5.79 | 0 | 18.1 | 12 | -36.5 | -41.5 | 22.1
CC(O)CN(CC(=O)NC(=O)NC1CC1)c1ccccc1 (configuration not stated) | -7.41 | 15.6 | -2.19 | -7.69 | -2.64 | -3.16 | 3.64 | 6.08 | 5.71 | 2.35 | -17.8
CNC(=O)c1cccc(C2CNCCN2C(C)=O)c1 (configuration not stated) | 0.479 | 14.9 | 9.34 | -6.16 | -4.15 | -0.232 | 10.6 | 19.3 | 2.15 | 3.9 | -8.27
Cc1cc(C)nc(Nc2cccc(C3CCCN(C)C3)n2)n1 (configuration not stated) | -4.27 | 1.35 | 9.63 | -3.78 | 2.77 | -3.94 | 4.68 | -3.42 | 2.15 | 6.49 | -16.2
CC(C)NC(=O)[C@H]1C[C@@H]2[C@@H](C1)OCCN2Cc1cnn(C)c1 | -3.53 | 0 | 4.75 | 2.29 | -5.6 | -50 | 4.44 | -6.54 | 3.12 | 10 | -4.52
COCC(=O)N1CCN(Cc2coc(-c3cccc(F)c3)n2)CC1 | -5.28 | 0 | 2.98 | 4.95 | -2.62 | 0 | 1.18 | 9.99 | 8.74 | 7.32 | 1.75
O=C(CCc1ccccc1)N1CCn2cc(CN3CCCC3)nc2C1 | 0.2 | 5.2 | -2.41 | 2.78 | -1.08 | -3.23 | 11.8 | 7.71 | 12.7 | 16.7 | -2.74
CNC(=O)C1Cn2ccnc2C2(CCN(Cc3cccnc3)CC2)O1 (configuration not stated) | -4.76 | 10.8 | 2.08 | 2.7 | -0.684 | -0.319 | 23.4 | -1.62 | 9.73 | 25.6 | -0.425
Cc1[nH]ncc1C(=O)N1CCCC(n2cncn2)C1 (configuration not stated) | -6.67 | 1.27 | 7.75 | 26.4 | -0.308 | 3.23 | 4.63 | 9.83 | 1.04 | 0 | -6.77
CCCn1ccc2ccc(NC(=O)N(C)CCOC)cc21 | -1.73 | -10.5 | -6.25 | 4.31 | -4.58 | 1.18 | 9.3 | -9.53 | 1.06 | 5.2 | -2.86
COC(=O)[C@H](C)NC(=O)c1cc(-c2cccc(Cl)c2)no1 | -6.04 | 5.26 | -4.37 | -0.548 | 2.43 | -4.73 | 21.2 | 6.45 | 5.32 | 10.4 | -8.08
Cn1cc(C2COC3(CCN(C(=O)Cn4cccn4)CC3)C2)cn1 (configuration not stated) | -2.57 | 13.5 | -8.57 | -2.55 | 2.25 | 2.23 | 24 | 3.24 | 4.32 | 17.9 | 2.16
CN1CCN(c2ncccc2CNc2ncccc2C#N)CC1 | -5.21 | 8.11 | -1.66 | 20.8 | -2.44 | 3.72 | 3.86 | -10.1 | 4.3 | 13.6 | -4.55
CC(O)CN1CCN(C(=O)c2ccc(N(C)C)nn2)CC1 (configuration not stated) | -4.58 | 10.4 | -1.75 | 11.7 | 3.93 | 4.27 | 1.18 | 17.9 | 3.88 | 12.2 | -9.31
c1cncc(-c2nccc(CN3CCCC3)n2)c1 | -0.958 | 6.76 | 11.4 | -5.74 | 2.37 | -22 | 19.5 | -2.71 | 9.68 | 14.3 | -16.2
Cc1nc(NC(=O)CNC(=O)c2c(F)cccc2Cl)n[nH]1 | -5.26 | 13.2 | 2.15 | 2.44 | 3.21 | -3.55 | 9.11 | 3.8 | 1.06 | 7.79 | -1.65
CC(C)=CCN(C)C1CCCN(Cc2noc(C)n2)C1 (configuration not stated) | -2.36 | 18.9 | 22.7 | -3.99 | -3.06 | 1.29 | 9.7 | 15.7 | 1.98 | 13.4 | -3.38
CNC(=O)C1(CCCc2ccncc2)CCCN1 (configuration not stated) | -0.846 | 12.2 | 14.6 | 0.634 | -2.96 | -2.09 | 12.3 | 1.56 | 7.53 | 22.1 | -10.5
CCN1CC2(CC1=O)CN(Cc1cnn(C)c1)CCN(C(=O)C(C)C)C2 (configuration not stated) | -6.68 | 5.41 | 0.933 | -1.78 | -1.17 | -1.67 | 7.52 | 8.39 | 7.92 | 6.1 | 2.63
CCc1nc(CC(=O)NCC(Cc2ccc(F)cc2)C(N)=O)cs1 (configuration not stated) | -8.91 | 5.26 | -6.2 | 10.1 | 7.89 | -3.55 | -2.21 | 11.5 | 4.25 | 13 | -14.4
c1ccc(Cn2cncn2)c(CNCC2CNc3ccnn3C2)c1 (configuration not stated) | 0.235 | 20.8 | -8.08 | 4.1 | 10.3 | 1.78 | 8.45 | 12.4 | 12.6 | 21.9 | -7.41
Cn1ccnc1CN1CCN(Cc2cc(C#N)ccc2F)CC1 | -2.4 | 2.7 | 1.09 | -1.18 | -9.38 | 6.1 | 10.8 | 20 | 5.94 | 6.1 | 3.16

Source: ChEMBL document CHEMBL3988442, “University of Dundee, Small-Polar-MMV Screening Library” (2021)
